# A selection: hits, their analogues and other compounds. The true share with any hit is near 0.85%.
# Six1-Eya2 blk – Six1/Eya2 interaction inhibition; Q15475+O00167; AlphaScreen GST-Six1/His-Eya2 binding, biochemical; hits give low values; activity change, % (test concentration not listed); 360,000 compounds, 0.56% hits; AID 651725; also: % is scaled to controls: 0 for no effect and ±100 for the full control effect
# Target sequence (O00167 whole entry, looked up): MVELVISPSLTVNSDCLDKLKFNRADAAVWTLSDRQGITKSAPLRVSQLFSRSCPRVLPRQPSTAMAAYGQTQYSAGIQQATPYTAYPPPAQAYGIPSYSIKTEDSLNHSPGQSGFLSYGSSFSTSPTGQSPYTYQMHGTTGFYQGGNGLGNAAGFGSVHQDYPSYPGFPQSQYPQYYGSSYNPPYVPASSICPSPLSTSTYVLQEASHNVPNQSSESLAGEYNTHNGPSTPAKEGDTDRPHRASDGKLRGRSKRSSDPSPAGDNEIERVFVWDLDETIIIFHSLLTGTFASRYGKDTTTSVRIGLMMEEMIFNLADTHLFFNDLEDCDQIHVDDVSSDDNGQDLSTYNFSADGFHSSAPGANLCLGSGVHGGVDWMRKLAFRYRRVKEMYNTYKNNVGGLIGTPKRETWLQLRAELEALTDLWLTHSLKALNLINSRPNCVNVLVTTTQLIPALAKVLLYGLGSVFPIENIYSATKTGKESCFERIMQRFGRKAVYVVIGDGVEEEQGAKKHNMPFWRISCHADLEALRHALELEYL
# Target sequence (Q15475 whole entry, looked up): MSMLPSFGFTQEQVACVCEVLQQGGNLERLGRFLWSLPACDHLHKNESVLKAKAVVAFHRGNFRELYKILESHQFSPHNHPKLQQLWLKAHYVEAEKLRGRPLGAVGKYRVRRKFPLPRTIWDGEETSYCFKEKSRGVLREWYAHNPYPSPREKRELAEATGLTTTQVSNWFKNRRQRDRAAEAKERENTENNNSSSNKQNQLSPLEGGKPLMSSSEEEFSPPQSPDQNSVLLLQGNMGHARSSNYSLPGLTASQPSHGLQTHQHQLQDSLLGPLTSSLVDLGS
#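 GST-Six1 + His-Eya2 (5X stock: 250/500 nM); Tris pH 8.0, 300 mM NaCl, 0.05% BSA, 0.02% Tween 20; GSH donor/Ni acceptor beads; 1 h 37 °C dark; AlphaScreen readout.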
# TSHR antagonist – blocks TSH signaling through the human TSH receptor; TSHR-expressing cells, TSH-stimulated cAMP HTRF, 2 h; hits give low values; activity change, negative = inhibition, % at 11.5 µM; 330,000 compounds, 0.2% hits;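 active = activity change below a set negative limit, meaning inhibition stronger than a set level, cut at about -70% in these data; inconclusive = activity change between two set negative limits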; also: % is scaled to controls: 0 for no effect and ±100 for the full control effect
#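 Cell-based HTRF cAMP assay; TSHR cells + compound, TSH EC80 (4nM final), 2 h, 37 deg C. Lysis with anti-cAMP cryptate and cAMP-d2, 30 min RT, read 665/620 nm.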
# CtBP-E1A blk – CtBP/E1A binding inhibition. AlphaScreen GST-E1A/His-CtBP binding, 1536-well; hits give low values. activity change, % (no concentration beside the values). 340,000 compounds, 0.49% hits. AID 651724; also: % is scaled to controls: 0 for no effect and ±100 for the full control effect
#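 Protein mix (5X: 125 nM each GST-E1A, His-CtBP) was incubated with pinned compound 2 h at 37 deg C in dark, in 50 mM Tris pH 8.0 buffer with 300 mM NaCl. Glutathione donor and nickel acceptor beads followed; AlphaScreen signal read after 1 h.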
# S-ASM inh – human S-ASM enzyme inhibition. placental ASM, HMU-PC fluorogenic substrate, 60 min. 340,000 compounds, 0.006% hits. Potency, µM (doses to about 57.5 µM), without a hit: at the top dose activity change, negative = inhibition, hits mostly inhibitors. P17405; active = well fitted inhibition curve with a large enough effect; inconclusive = small, poorly fitted or top-dose-only effect; inactive = no such curve, though single readings can be large or run the other way; also: potency is read from the fitted curve at half-maximal effect
#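 HMU-PC0 cleavage (9 uM final) by human placental ASM, 60 min at 37 °C following 10 min compound exposure at RT; stopped at pH 10, fluorescence Ex 386/Em 447 nm.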
# BCR signal inh – chronic active BCR signaling inhibition. ABC-DLBCL IkBa-CBG/CBR reporter, luminescence ratio, 4 h. Potency, µM (series often up to 46.1 µM), without a hit: at the highest dose activity change, negative = inhibition, usual class: inhibitors. 340,000 compounds, 0.05% hits. AID 493014; active = well fitted inhibition curve with a large enough effect in the signal ratio, with a control signal flat, not every such curve was filed as active; inconclusive = small, poorly fitted or top-dose-only effect, or effect the other way, or a change in a side signal; the % refers to the signal ratio;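 also: potency is read from the fitted curve at half-maximal effect; plate controls were basal doxycycline-induced cells for no effect and cells given 10 µM MG132 for full effect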
#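 TMD8 human ABC-DLBCL cells with doxycycline-inducible IκBα–green luciferase fusion and unfused red luciferase, in 0.5% FBS medium; compounds up to 46 uM, 4 h at 37C. Green/red luminescence ratio, filter-overlap corrected, fitted to concentration-response curves.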
# * marks the source's active call; other numbers are inactive results; ? = inconclusive; . = not tested or not shown. Rule as the data show it, unless noted: active = activity change below about -65%; inconclusive = mostly about -30% to -63%; inactive = weaker than that.
SMILES,Six1-Eya2 blk,TSHR antagonist,CtBP-E1A blk,S-ASM inh,BCR signal inh
O=C(Nc1nc2ccc(F)cc2s1)C1CCN(S(=O)(=O)c2cc([N+](=O)[O-])ccc2Cl)CC1,-25.9,-92.4*,-7.0,-4.4%,?
Cc1ccc2c(c1)c(N=NC(N)=S)c(O)n2Cc1ccccc1,2.5,-6.3,9.5,-2.0%,1.4%
CN(C)C1CCN(Cc2cc(COCc3ccccc3)c3cccnc3c2O)C1 (stereo not drawn),.,5.2,.,7.1%,7.1%
COc1ccccc1NC(=O)Cc1noc(CSc2cccc[n+]2[O-])n1,-3.3,7.7,-3.1,2.8%,23.1µM*
COc1ccc(C(C(=O)NC(C)(C)C)N(CCO)C(=O)CCC(=O)Nc2cc(C)on2)cc1 (stereo not drawn),-0.8,6.3,-0.5,-4.5%,-10.5%
Cc1ccc(Nc2nc(-c3c(C)nc4ncccn34)cs2)cc1,-74.6*,-4.9,-90.1*,-23.3%,?
COc1ccc(-n2nc(C(=O)NCC(=O)Nc3cc(OC)c(OC)c(OC)c3)c3ccccc3c2=O)cc1OC,-27.8,-117.5*,-1.7,-1.8%,16.8%
O=C1C(c2ccc(F)cc2)N(CCc2ccccc2)C(=O)CN1C1CCCCCC1 (stereo not drawn),.,.,.,.,5.8%
CCCCCC(=O)Nc1ccc(-c2nnc3n2CCCCC3)cc1,1.9,20.0,5.2,5.9%,7.9%
O=c1[nH]c(-c2ccccn2)nc(C(F)(F)F)c1Br,-75.6*,24.7,-83.4*,0.9%,?
O=[N+]([O-])c1cc(O)c2ncccc2c1,-82.7*,-6.7,-93.8*,2.8%,?
CC(=O)Nc1ccc(Nc2ncnc3c2c(-c2ccccc2)cn3-c2ccc(C)c(Cl)c2)cc1,.,.,.,.,-47.6%
CC(=NNC(=S)N1CC2CCC(CC2)C1)c1ccccn1,-14.5,.,-14.0,.,.
COc1ccc(NC(=O)c2oc3ccc(S(=O)(=O)N4CCCCC4)cc3c2C)cc1Cl,.,.,.,.,2.1%
CCOc1ccc(NS(=O)(=O)c2ccc3c(c2)NC(=O)CCS3)cc1,.,.,.,.,-18.2%
COc1cccc(-c2nn3c(-c4ccccn4)nnc3s2)c1,?,23.0,?,-1.9%,?
CC(C)CC(N)c1csc(Nc2cnccn2)n1 (stereo not drawn),?,.,-75.1*,.,.
COc1ccc(Cl)c2c1[nH]c1nc(SCc3ccccn3)nnc12,-66.9*,-9.0,?,-11.9%,?
Cc1cc2nc3ccc(=[N+](C)C)cc-3sc2cc1N,?,-107.6*,71.9,-12.1%,?
O=C1c2oc3ccccc3c(=O)c2C(c2ccc(O)cc2)N1Cc1ccc2c(c1)OCO2 (stereo not drawn),.,.,.,.,6.1%
CC(C)(C)C(=O)NC(=S)NNC(=O)c1sc2ccccc2c1Cl,-8.1,-93.9*,-4.0,10.1%,?
CCOC(=O)c1ccc(OCC2c3cc(OC)c(OC)cc3CCN2C(=O)c2ccc(S(=O)(=O)N3CCCC3)cc2)cc1 (stereo not drawn),.,.,.,.,-2.1%
CCc1n[nH]c(=S)n1/N=C/c1c(C)nn(-c2ccccc2)c1Cl,-9.8,-0.1,0.8,-5.0%,-10.4%
Cn1c2ccccc2c2cc(/C=N/NC(=O)c3cc(O)ccc3O)ccc21,-68.7*,16.7,?,-14.2%,?
C/C(=N\NC(=O)C1CCCN(S(=O)(=O)c2ccccc2)C1)c1ccccn1 (stereo not drawn),-86.1*,11.0,-90.4*,0.0%,?
SMILES,Six1-Eya2 blk,TSHR antagonist,CtBP-E1A blk,S-ASM inh,BCR signal inh
CN(C)c1ccc(NC(=S)c2ccc3ccccc3n2)cc1,-2.7,-91.4*,.,-0.1%,?
CCn1nc([N+](=O)[O-])c(C(C#N)c2nc3ccccc3n2C)c(Cl)c1=O (stereo not drawn),?,-11.5,0.0,4.7%,0.0%
Cc1cccc(NS(=O)(=O)c2ccc3c(c2)n(C)c(=O)n3C)c1C,.,.,.,.,8.7%
CCOc1ccc(C(=O)NCCS(=O)(=O)N2CCN(c3cccc(Cl)c3)CC2)cc1,.,.,.,.,5.7%
O=C(CCCC(=O)N/N=C\c1ccccn1)N/N=C\c1ccccn1,2.0,14.4,-5.3,-1.0%,3.4%
COc1ccccc1N1C(=O)c2cccc3c(Cl)ccc(c23)C1=O,-12.4,-98.1*,5.3,-7.4%,0.4%
COc1cc2ncnc(NCc3cccs3)c2cc1OC,-15.4,0.2,-0.5,-1.4%,1.5%
c1ccc2c(c1)CC(N1CCN(c3cccc4c3OCCO4)CC1)C2,.,-8.8,.,.,.

# Screening data: PubChem BioAssay, National Center for Advancing Translational Sciences (NCATS)
